# Measurements taken from PubChem BioAssay (NCATS).
# Unmarked numbers belong to inactive results. Results filed as inconclusive are left out. Active and inactive are the calls of the source. The call rests on the fitted dose curve; in most records, active means well fitted curve in the direction sought with a large enough effect; inconclusive means small, poorly fitted or top-dose-only effect, or another doubt; inactive means no such curve, though single readings can be large; an effect the other way counts as inactive or inconclusive.
# Target: Guanine nucleotide-binding protein G(i) subunit alpha-1 (Homo sapiens) (UniProt P63096)
# Sequence (P63096 whole entry, looked up): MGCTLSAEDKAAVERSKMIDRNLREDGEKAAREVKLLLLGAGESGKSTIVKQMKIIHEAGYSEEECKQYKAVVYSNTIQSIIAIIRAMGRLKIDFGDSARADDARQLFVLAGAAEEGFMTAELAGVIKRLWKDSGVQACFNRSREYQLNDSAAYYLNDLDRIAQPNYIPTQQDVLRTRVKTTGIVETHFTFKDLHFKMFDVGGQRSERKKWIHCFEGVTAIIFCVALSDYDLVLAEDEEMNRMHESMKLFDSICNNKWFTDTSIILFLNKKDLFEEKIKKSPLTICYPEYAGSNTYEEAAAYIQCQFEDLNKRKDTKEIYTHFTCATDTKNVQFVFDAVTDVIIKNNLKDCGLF
# Assay: qHTS Assay for Inhibitors of RGS12 GoLoco Motif Activity (Green Fluorophore) (AID 879);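 further: 0% = labeled peptide with Gαi1 and full inhibition = labeled peptide alone without protein; negative values mean loss of peptide binding seen as reduced polarization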
# Conditions: Galphai1/FITC-RGS12 GoLoco peptide, fluorescence polarization; series mostly up to 57.1 µM; activity, negative = inhibition: at the top concentration
# Summary of the method: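 Fluorescence polarization assay: 50 nM Gαi1 with 10 nM FITC-labeled RGS12 GoLoco peptide in 10 mM Tris pH 7.5, 150 mM NaCl, 0.1 mM GDP, 0.05% NP40, 10 min at room temperature with compound.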
row,SMILES,"activity, negative = inhibition [%]"
1,Cc1[nH]c(=O)c(C#N)cc1-c1ccc2nccn2c1,-11.7
2,Cc1[nH]c(=O)c(C#N)cc1-c1ccncc1,-11.2
3,CN1CCN(CCCN2c3ccccc3Sc3ccc(C(F)(F)F)cc32)CC1,-9.93
4,Cc1cn[nH]c1,-5.35
5,Nc1nc2ccc(OC(F)(F)F)cc2s1,-19.1
6,NCCc1ccc(O)c(O)c1,-19.6
7,CNC[C@H](O)c1cccc(O)c1,-7.33
8,CCCCNc1cc(C(=O)O)cc(S(N)(=O)=O)c1Oc1ccccc1,2.54
9,O=NN(CCCl)C(=O)NCCCl,-11.6
10,Cc1cnc(NC(=O)C2=C(O)c3ccccc3S(=O)(=O)N2C)s1,-18.3

# Target: Cytochrome P450 3A4 (Homo sapiens) (UniProt P08684)
# Sequence (P08684 whole entry, looked up): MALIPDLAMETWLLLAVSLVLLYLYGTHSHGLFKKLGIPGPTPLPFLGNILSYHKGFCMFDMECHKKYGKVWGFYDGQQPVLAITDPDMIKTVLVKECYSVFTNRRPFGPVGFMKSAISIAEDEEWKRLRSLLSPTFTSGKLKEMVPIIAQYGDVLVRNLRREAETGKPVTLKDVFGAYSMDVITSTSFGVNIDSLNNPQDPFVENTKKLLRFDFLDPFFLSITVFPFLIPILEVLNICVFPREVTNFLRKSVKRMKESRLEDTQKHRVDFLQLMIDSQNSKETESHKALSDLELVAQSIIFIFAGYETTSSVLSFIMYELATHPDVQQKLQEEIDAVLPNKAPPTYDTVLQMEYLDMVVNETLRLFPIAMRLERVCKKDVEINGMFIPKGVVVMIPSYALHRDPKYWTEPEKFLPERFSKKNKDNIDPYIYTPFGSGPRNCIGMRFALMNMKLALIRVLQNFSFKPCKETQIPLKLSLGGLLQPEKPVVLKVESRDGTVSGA
# Assay: qHTS Assay for Inhibitors and Substrates of Cytochrome P450 3A4 (AID 884); further: on the % scale 0 is the no-effect control and ±100 the full control effect; nearly all actives have a fitted effect of over 50% in size
# Conditions: recombinant CYP3A4, Luciferin-PPXE luminescence; series mostly up to 57.1 µM; activity change, negative = inhibition: at the top concentration
# Summary of the method: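 20 nM human CYP3A4 with 25 uM Luciferin-PPXE (at KM) in 200 mM KPO4, preincubated 10 min with compound; NADPH regeneration started a 60 min RT reaction. Luciferin detected by luminescence, normalized to 57 uM ketoconazole as full inhibition.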
row,SMILES,"activity change, negative = inhibition [%]"
1,CCN(CC)CCCC(C)Nc1nc(C)cc(Nc2ccc3nc(C)cc(N)c3c2)n1 (stereo not given),-16.4
2,CC(C[N+](C)(C)C)OC(N)=O (stereo not given),-3.34
3,CCn1cc(C(=O)O)c(=O)c2cc(F)c(N3CCNC(C)C3)c(F)c21 (stereo not given),-1.03

# Target: Cytochrome P450 3A4 (Homo sapiens) (UniProt P08684)
# Assay: qHTS Assay for Activators of Cytochrome P450 3A4 (AID 885); further: nearly all actives have a fitted effect of over 65% in size
# Conditions: recombinant CYP3A4, Luciferin-PPXE luminescence, 60 min; series mostly up to 57.1 µM; activity change, positive = activation: at the top concentration
# Summary of the method: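 20nM CYP3A4 + 25uM Luciferin-PPXE (=KM), 200mM KPO4; cpd 10 min RT; NADPH regen, 60 min RT; stop w/ detection buffer, 20 min; luminescence. Normalized to 57 uM ketoconazole.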
row,SMILES,"activity change, positive = activation"
1,COc1ccc2nc(S(=O)Cc3ncc(C)c(OC)c3C)[nH]c2c1 (stereo not given),-83.1% [at 25.6 µM]
2,CCc1ccc(CCOc2ccc(CC3SC(=O)NC3=O)cc2)nc1 (stereo not given),-67.3%
3,NC(=O)c1ccc(-c2nc(-c3ccc4c(c3)OCO4)c(-c3ccccn3)[nH]2)cc1,-117%

# Test system: not listed separately
# Assay: Confirmation and Secondary Assay for Modulators of Hemoglobin Beta Chain Splicing at IVS2 654 locus (AID 910);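 further: HeLa cells stably carrying EGFP split by mutant beta-globin IVS2-654 intron; % of control where 0% means no effect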
# Conditions: HeLa EGFP-654 splicing reporter, GFP fluorescence, 48 h; series mostly up to 46.1 µM; activation (splicing correction): at the top concentration
# Summary of the method: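 HeLa cells stably expressing EGFP interrupted by β-globin IVS2-654 intron, seeded overnight in Opti-MEM/2% FCS, then treated 2 days at 37 °C. Restored splicing read as total peak GFP intensity per well by laser scanning cytometry (488 nm excitation, 500–520 nm emission); 500 nM antisense PNA as control.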
SMILES,activation (splicing correction),Potency
CCCc1nn(C)c2c(=O)[nH]c(-c3cc(S(=O)(=O)N4CCN(C)CC4)ccc3OCC)nc12,10.2%,
O=C(O)COCCN1CCN(C(c2ccccc2)c2ccc(Cl)cc2)CC1 (stereo not given),-0.3%,
CC(C)(C)NCC(O)c1ccc(O)c(CO)c1 (stereo not given),3.07% [at 38.3 µM],
CN1CCN(CCCN2c3ccccc3Sc3ccc(C(F)(F)F)cc32)CC1,0.0458%,
Cc1ccccc1C(OCCN(C)C)c1ccccc1 (stereo not given),5.13%,
NCCc1ccc(O)c(O)c1,,inactive
CCc1ccc(CCOc2ccc(CC3SC(=O)NC3=O)cc2)nc1 (stereo not given),-7.75%,
CCCCNc1cc(C(=O)O)cc(S(N)(=O)=O)c1Oc1ccccc1,-0.633%,
O=NN(CCCl)C(=O)NCCCl,1.57% [at 38.3 µM],
CC(C[N+](C)(C)C)OC(N)=O (stereo not given),9.23%,
CCn1cc(C(=O)O)c(=O)c2cc(F)c(N3CCNC(C)C3)c(F)c21 (stereo not given),-3.66%,
CCCc1nc2c(C)cc(-c3nc4ccccc4n3C)cc2n1Cc1ccc(-c2ccccc2C(=O)O)cc1,-0.568%,
Cc1cc2c(C(C)C)c(O)c(O)c(C=O)c2c(O)c1-c1c(C)cc2c(C(C)C)c(O)c(O)c(C=O)c2c1O,-8.32%,
CCN(CC)CCCC(C)Nc1ccnc2cc(Cl)ccc12 (stereo not given),-3.45%,
Cc1cnc(NC(=O)C2=C(O)c3ccccc3S(=O)(=O)N2C)s1,0.504%,

# Test system: not listed separately
# Assay: qHTS Assay for Identification of Small Molecule Agonists for Thrombopoietin (TPO) Signaling Pathway (AID 917); further: on the % scale 0 is the no-effect control and ±100 the full control effect
# Conditions: TPO signaling pathway reporter cells, agonist qHTS, stimulated with TPO at its EC50; series mostly up to 38.5 µM; activity, positive = activation: at the top concentration
# Summary of the method: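 Activators of TPO signaling were sought in murine Ba/F3 cells transfected with the human receptor, using a luciferase gene driven by the Glycoprotein IIb promoter; 24-hr compound exposure at 37 C alongside 26 pM TPO, in IL-3-free medium.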
row,SMILES,"activity, positive = activation [%]"
1,Cc1[nH]c(=O)c(C#N)cc1-c1ccc2nccn2c1,-12.6
2,Cc1[nH]c(=O)c(C#N)cc1-c1ccncc1,10.7
3,Cc1cn[nH]c1,8.4
4,Nc1nc2ccc(OC(F)(F)F)cc2s1,7.1
5,CNC[C@H](O)c1cccc(O)c1,-7.98
6,CCCCNc1cc(C(=O)O)cc(S(N)(=O)=O)c1Oc1ccccc1,-4.38
7,O=NN(CCCl)C(=O)NCCCl,-18.9

# Test system: not listed separately
# Assay: Confirmation and Secondary Assay for Modulators of Hemoglobin Beta Chain Splicing at IVS2 705 locus (AID 930);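 further: HeLa cells stably expressing the EGFP-705 splicing reporter; GFP fluorescence per well restored by corrected splicing of the IVS2-705 intron in EGFP; % of control where 0% means no effect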
# Conditions: HeLa EGFP-705 splicing reporter, GFP fluorescence, 48 h; series mostly up to 46.1 µM; activation: at the top concentration
# Summary of the method: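 HeLa cells stably carrying EGFP interrupted by mutant beta-globin intron 2 (IVS2-705) treated 2 days at 37C with compound; 500 nM antisense PNA as control. Correct splicing read as total peak GFP intensity per well by laser-scanning cytometry.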
SMILES,activation,Potency
CCCc1nn(C)c2c(=O)[nH]c(-c3cc(S(=O)(=O)N4CCN(C)CC4)ccc3OCC)nc12,-0.869%,
O=C(O)COCCN1CCN(C(c2ccccc2)c2ccc(Cl)cc2)CC1 (stereo not given),0.474%,
CC(C)(C)NCC(O)c1ccc(O)c(CO)c1 (stereo not given),1.25% [at 38.3 µM],
CN1CCN(CCCN2c3ccccc3Sc3ccc(C(F)(F)F)cc32)CC1,2.17%,
Cc1ccccc1C(OCCN(C)C)c1ccccc1 (stereo not given),0.0483%,
NCCc1ccc(O)c(O)c1,,inactive
CCc1ccc(CCOc2ccc(CC3SC(=O)NC3=O)cc2)nc1 (stereo not given),-0.726%,
CCCCNc1cc(C(=O)O)cc(S(N)(=O)=O)c1Oc1ccccc1,-0.494%,
O=NN(CCCl)C(=O)NCCCl,0.971% [at 38.3 µM],
CC(C[N+](C)(C)C)OC(N)=O (stereo not given),1.5%,
CCn1cc(C(=O)O)c(=O)c2cc(F)c(N3CCNC(C)C3)c(F)c21 (stereo not given),5.21%,
CCCc1nc2c(C)cc(-c3nc4ccccc4n3C)cc2n1Cc1ccc(-c2ccccc2C(=O)O)cc1,2.1%,
Cc1cc2c(C(C)C)c(O)c(O)c(C=O)c2c(O)c1-c1c(C)cc2c(C(C)C)c(O)c(O)c(C=O)c2c1O,-0.388%,
CCN(CC)CCCC(C)Nc1ccnc2cc(Cl)ccc12 (stereo not given),-1.6%,
Cc1cnc(NC(=O)C2=C(O)c3ccccc3S(=O)(=O)N2C)s1,-0.804%,

# Target: Muscarinic acetylcholine receptor M1 (Rattus norvegicus) (UniProt P08482)
# Sequence (P08482 whole entry, looked up): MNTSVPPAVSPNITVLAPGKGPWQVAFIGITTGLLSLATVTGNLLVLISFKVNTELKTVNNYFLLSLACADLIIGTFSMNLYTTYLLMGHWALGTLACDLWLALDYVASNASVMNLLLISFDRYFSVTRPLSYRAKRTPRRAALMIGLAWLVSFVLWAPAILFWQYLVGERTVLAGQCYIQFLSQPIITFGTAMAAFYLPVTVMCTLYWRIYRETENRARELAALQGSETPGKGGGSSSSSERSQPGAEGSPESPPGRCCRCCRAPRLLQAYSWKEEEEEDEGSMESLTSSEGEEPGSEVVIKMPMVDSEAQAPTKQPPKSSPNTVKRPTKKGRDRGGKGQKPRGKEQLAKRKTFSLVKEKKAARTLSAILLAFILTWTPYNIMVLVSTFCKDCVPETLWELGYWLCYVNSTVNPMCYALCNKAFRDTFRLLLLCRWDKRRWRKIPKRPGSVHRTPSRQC
# Assay: qHTS Assay for Antagonists of Acetylcholine Muscarinic M1 Receptor: Kinetic Measurement of Intracellular Calcium Response (AID 943);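 further: Fluo-4 calcium signal as peak divided by basal fluorescence over 4 min; nearly all actives have a fitted effect of over 75% in size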
# Conditions: M1-expressing cells, kinetic intracellular calcium fluorescence; series mostly up to 35.3 µM; activity change, negative = inhibition: at the top concentration
# Summary of the method: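 CHO cells stably expressing rat M1 were loaded with no-wash Fluo-4 dye for 1 h at 37C, pre-incubated 10 min with compound, then challenged with EC80 carbachol (100 nM final); kinetic calcium read 4 min, peak/basal ratio.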
row,SMILES,"activity change, negative = inhibition [%]"
1,NCCc1ccc(O)c(O)c1,-35.2
2,CNC[C@H](O)c1cccc(O)c1,-36.3
3,CCCCNc1cc(C(=O)O)cc(S(N)(=O)=O)c1Oc1ccccc1,-5.67

# Target: Muscarinic acetylcholine receptor M1 (Rattus norvegicus) (UniProt P08482)
# Assay: qHTS Assay for Antagonists of Acetylcholine Muscarinic M1 Receptor: Measurement of IP-One Response (AID 944); further: nearly all actives have a fitted effect of over 75% in size
# Conditions: CHO-M1 cells, IP-One HTRF, antagonist mode; series mostly up to 46.1 µM; activity change, negative = inhibition: at the top concentration
# Summary of the method: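 CHO cells expressing rat M1 receptor, recovered overnight, were pre-incubated 10 min with compound, then stimulated 30 min with carbachol at EC80 (200 nM) in LiCl-containing buffer, pH 7.4. IP1 accumulation was read by HTRF (620/665 nm).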
row,SMILES,"activity change, negative = inhibition [%]"
1,Cc1[nH]c(=O)c(C#N)cc1-c1ccc2nccn2c1,-16.1
2,NCCc1ccc(O)c(O)c1,-46.1
3,CNC[C@H](O)c1cccc(O)c1,-30.6
4,CCCCNc1cc(C(=O)O)cc(S(N)(=O)=O)c1Oc1ccccc1,-24.1
